Mdm2-MdmX inh – disrupts the human Mdm2-MdmX interaction. O15151+Q00987. SaOS-2 split-luciferase Mdm2/MdmX complementation, luminescence. inhibition, % at 8 µM. actives 3% (n = 330,000);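 active = inhibition of at least 50% at 8 µM in the primary screen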
Target sequence (O15151 whole entry, looked up): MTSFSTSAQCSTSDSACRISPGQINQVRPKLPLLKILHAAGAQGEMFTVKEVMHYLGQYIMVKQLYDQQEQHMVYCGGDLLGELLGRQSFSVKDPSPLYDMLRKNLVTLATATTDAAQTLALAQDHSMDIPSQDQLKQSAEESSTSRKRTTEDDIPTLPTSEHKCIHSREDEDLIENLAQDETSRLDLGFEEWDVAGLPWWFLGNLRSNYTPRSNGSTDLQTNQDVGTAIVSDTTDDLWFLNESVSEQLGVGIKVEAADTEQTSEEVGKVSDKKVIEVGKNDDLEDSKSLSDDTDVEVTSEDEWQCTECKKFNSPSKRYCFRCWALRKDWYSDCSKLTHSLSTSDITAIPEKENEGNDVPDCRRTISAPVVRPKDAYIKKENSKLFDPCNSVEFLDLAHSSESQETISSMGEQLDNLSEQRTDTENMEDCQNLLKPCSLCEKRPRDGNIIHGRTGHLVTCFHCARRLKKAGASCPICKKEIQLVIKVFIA
Target sequence (Q00987 whole entry, looked up): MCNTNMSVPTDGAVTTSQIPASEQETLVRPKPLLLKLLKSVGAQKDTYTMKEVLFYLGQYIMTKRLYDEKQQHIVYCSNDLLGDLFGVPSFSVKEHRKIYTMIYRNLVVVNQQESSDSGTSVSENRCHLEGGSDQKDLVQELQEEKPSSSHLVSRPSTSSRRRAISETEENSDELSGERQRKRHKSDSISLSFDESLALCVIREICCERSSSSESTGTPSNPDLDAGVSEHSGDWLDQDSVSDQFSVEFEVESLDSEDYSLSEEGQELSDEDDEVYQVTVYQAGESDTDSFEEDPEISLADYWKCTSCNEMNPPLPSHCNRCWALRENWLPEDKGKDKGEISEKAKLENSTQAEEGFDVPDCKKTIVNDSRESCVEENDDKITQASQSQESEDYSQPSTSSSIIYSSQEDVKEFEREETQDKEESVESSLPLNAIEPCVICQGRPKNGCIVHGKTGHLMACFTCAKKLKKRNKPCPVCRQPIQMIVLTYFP
Jurkat NFkB inh – lowers PMA/ionomycin-induced NF-kB signal in Jurkat cells; PMA/ionomycin-induced NF-kB luciferase reporter, luminescence; actives 0.53% (n = 330,000); inhibition, % at 4 µM; in the data active = inhibition above about 50%
Gli-Sufu antag – antagonists of Gli-Sufu signaling | Sufu-KO-LIGHT fibroblasts, Gli luciferase reporter luminescence | inhibition, % at 5 µM | actives 0.74% (n = 340,000) | AID 588413;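 active = inhibition above about 55%, limit read from the data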;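 note: 0% = DMSO-treated cells and 100% = wells with medium but no cells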
697 NFkB inh – inhibitors of the PMA/ionomycin-induced NF-kB reporter in 697 B cells | actives 0.33% (n = 330,000) | 697 B-cell NF-kB luciferase reporter, 16 h | AID 435022 | inhibition, % at 4 µM; in the data active = inhibition above about 35%
Beta cell apopt – blocks beta cell apoptosis; actives 0.8% (n = 300,000); protection from apoptosis, % (test concentration not listed); INS-1E cytokine-induced death, ATP luminescence, 48 h; percent of positive-control rescue, neutral wells zero; AID 435005;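 active = Every replicate reaches about 75%, or at least half do and their mean reaches it too, limit read from the data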;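 note: 0% = cytokine-treated negative control wells and 100% = positive control rescue; higher means more ATP so stronger rescue from cytokine killing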
Jurkat NFkB conf – lowers PMA/ionomycin-induced NF-kB signal in Jurkat cells | shares compounds with Jurkat NFkB inh | Jurkat NF-kB luciferase, 16 h | inhibition, % at 4 µM | actives 27% (n = 2,700) | AID 435020;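 active = inhibition reaching about 45% at 4 µM in either replicate, limit read from the data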;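 note: plate controls were PMA/ionomycin stimulated DMSO wells for no effect and unstimulated DMSO wells for full effect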
697 NFkB conf – lowers PMA/ionomycin-induced NF-kB signal in 697 B cells; shares compounds with 697 NFkB inh; 697 B-cell NF-kB luciferase, 16 h; inhibition, % at 4 µM; actives 35% (n = 2,000); AID 449746; in the data active = inhibition mostly above about 28%, no sharp cut-off; inactive = mostly below about 22%
Mdm2-MdmX conf – confirmation of human Mdm2/MdmX interaction inhibitors; inhibition, % at 8 µM; Mdm2-MdmX binding, luminescent assay; actives 55% (n = 10,000); shares compounds with Mdm2-MdmX inh; in the data active = inhibition above about 40%
FLuc counter – counter-screen for Mdm2/MdmX inhibitors: full-length luciferase | shares compounds with Mdm2-MdmX inh | SaOS-2 full-length luciferase counterscreen, luminescence | inhibition, % at 8 µM | actives 77% (n = 6,200);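 active = mean inhibition at 8 µM reaching about 37%, which flags the compound as non-specific, limit read from the data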;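 note: p53-null SaOS-2 cells with luciferase driven by a doxycycline-inducible promoter; compound on cells about two nights before reading with doxycycline added after day one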
* marks the source's active call; other numbers are inactive results. In the library only some 4% were active in any assay of this set; here they are far more common.

For Cc1cccc(N=Nc2ccc(O)c3ncccc23)c1 the results were Mdm2-MdmX inh 73*, Jurkat NFkB inh 90*, Gli-Sufu antag -2, 697 NFkB inh -79, Beta cell apopt 88*, Jurkat NFkB conf 40, Mdm2-MdmX conf 89* and FLuc counter 22.
Screening COc1ccc2c(c1OC)C(=O)N1c3ccccc3C(=O)N(c3ccccc3)C21 (configuration not stated) returned Mdm2-MdmX inh 65*, Jurkat NFkB inh 54*, Gli-Sufu antag 2, 697 NFkB inh 28, Beta cell apopt 2, Jurkat NFkB conf 6, Mdm2-MdmX conf 62* and FLuc counter 69*.
`COc1ccc(CNc2ncc(-c3ccc(F)cc3)n2C)c2ccccc12` gave Mdm2-MdmX inh 57*, Jurkat NFkB inh 71*, Gli-Sufu antag 56*, 697 NFkB inh 40*, Beta cell apopt -2, Jurkat NFkB conf 50*, 697 NFkB conf 48* and Mdm2-MdmX conf 25.
For O=C(CCl)N1CCCC1c1ccc2c(c1)OCCO2 (configuration not stated) the results were Mdm2-MdmX inh 75*, Jurkat NFkB inh 85*, Gli-Sufu antag 0, 697 NFkB inh 52*, Beta cell apopt -2, Jurkat NFkB conf 78*, 697 NFkB conf 67*, Mdm2-MdmX conf 33 and FLuc counter 43*.
Cc1cccc(-c2ccc3c(c2)C2CC3CCN2Cc2ccc3c(c2)OCO3)c1 (configuration not stated) was read as Gli-Sufu antag 12.
For CCCOc1ccccc1C1CC(=O)NC2=C1C(=O)CCC2 (configuration not stated) the results were Mdm2-MdmX inh 58*, Jurkat NFkB inh 59*, Gli-Sufu antag 10, 697 NFkB inh -54, Beta cell apopt 5, Jurkat NFkB conf 25, Mdm2-MdmX conf 56* and FLuc counter 48*.
`Clc1ccc(-c2nc3nc4ccccc4nc3n2Cc2ccco2)cc1` gave Mdm2-MdmX inh -74, Jurkat NFkB inh -103, Gli-Sufu antag -3, 697 NFkB inh -418, Beta cell apopt 12 and 697 NFkB conf -368.
`CC(OC(=O)c1ccco1)C(=O)NC1CCCC1` (configuration not stated) gave Mdm2-MdmX inh 10, Jurkat NFkB inh 3, Gli-Sufu antag -5, 697 NFkB inh -8 and Beta cell apopt -1.
COc1ccc(/C=N/NC(=O)c2sccc2OCc2ccc(F)cc2)cc1OC was read as Mdm2-MdmX inh -1, Jurkat NFkB inh 26, Gli-Sufu antag -6, 697 NFkB inh 13 and Beta cell apopt 10.
Screening CNC[C@@H](CC1CCCCC1)NC[C@H](CC(C)C)NCCc1cccc(C(F)(F)F)c1 returned Mdm2-MdmX inh 99*, Jurkat NFkB inh 86*, Gli-Sufu antag -3, 697 NFkB inh 12, Beta cell apopt 112*, Jurkat NFkB conf 45, Mdm2-MdmX conf 100* and FLuc counter 50*.
Screening O=C(NNc1ccccc1[N+](=O)[O-])Nc1ccccc1 returned Mdm2-MdmX inh 14, Jurkat NFkB inh 6, Gli-Sufu antag 2, 697 NFkB inh 24 and Beta cell apopt -8.
`COc1cc(NS(=O)(=O)c2ccc(C)cc2)c2ncccc2c1` gave Mdm2-MdmX inh 89*, Jurkat NFkB inh 100*, Gli-Sufu antag 88*, 697 NFkB inh -5, Beta cell apopt 45, Jurkat NFkB conf 62*, Mdm2-MdmX conf 99* and FLuc counter 5.
Screening Cc1ccc(NS(=O)(=O)c2ccc(-c3cnc(C4CC4)o3)cc2)c(C)c1 returned Mdm2-MdmX inh 77*, Jurkat NFkB inh 54*, Gli-Sufu antag 21, 697 NFkB inh -28, Beta cell apopt 21, Jurkat NFkB conf 61*, Mdm2-MdmX conf 56* and FLuc counter 95*.
For CCC(CC)C(=O)Nc1cc(Cl)ccc1C the results were Mdm2-MdmX inh 18, Jurkat NFkB inh -12 and 697 NFkB inh 9.
CC(C)(C)C1C/C(=C/c2ccccn2)C(=O)/C(=C/c2ccccn2)C1 (configuration not stated) was read as Mdm2-MdmX inh 100*, Jurkat NFkB inh 100*, Gli-Sufu antag 66*, 697 NFkB inh 105*, Beta cell apopt 109*, Jurkat NFkB conf -5, 697 NFkB conf -124, Mdm2-MdmX conf 100* and FLuc counter 51*.
Screening COc1cccc(/C=N/Nc2ccc(C(=O)O)cc2)c1O returned Mdm2-MdmX inh 54*, Jurkat NFkB inh 88*, Gli-Sufu antag 73*, 697 NFkB inh -32, Beta cell apopt 21, Jurkat NFkB conf 57* and Mdm2-MdmX conf 24.
Screening CCN(CC(=O)NCc1ccc(F)cc1)C(=O)/C=C/c1ccc(OC)c(S(=O)(=O)NC(C)C)c1 returned Mdm2-MdmX inh 56*, Jurkat NFkB inh 51*, Gli-Sufu antag -5, 697 NFkB inh 6, Beta cell apopt 9, Jurkat NFkB conf 46, Mdm2-MdmX conf 55* and FLuc counter 61*.
For Cc1ccc(C(=O)OCC(=O)c2cc(C)n(CC3CCCO3)c2C)cc1 (configuration not stated) the results were Mdm2-MdmX inh 10, Jurkat NFkB inh -55, Gli-Sufu antag -3, 697 NFkB inh -16 and Beta cell apopt -5.
O=C(Nc1ccc(/C=C/c2nc3ccccc3o2)cc1)c1cccc(C(F)(F)F)c1 was read as Mdm2-MdmX inh 24, Jurkat NFkB inh -2, Gli-Sufu antag -5, 697 NFkB inh -327, Beta cell apopt 22 and 697 NFkB conf -215.
`O=c1c2ccccc2oc2ccc(NCCCN3CCOCC3)cc12` gave Mdm2-MdmX inh -136, Jurkat NFkB inh -114, Gli-Sufu antag -55, 697 NFkB inh -102 and Beta cell apopt -1.
Cn1c2c(c(=O)n(C)c1=O)C(C(F)(F)F)(C(F)(F)F)N=C(c1ccc(Cl)cc1)N2 was read as Mdm2-MdmX inh 94*, Jurkat NFkB inh 71*, Gli-Sufu antag 88*, 697 NFkB inh 97*, Beta cell apopt 139*, Jurkat NFkB conf 86*, 697 NFkB conf 8, Mdm2-MdmX conf 90* and FLuc counter 52*.
Screening Oc1ccc(N=Nc2ccc3ccccc3c2)cc1 returned Mdm2-MdmX inh -231, Jurkat NFkB inh -122, Gli-Sufu antag -90, 697 NFkB inh -400, Beta cell apopt 2 and 697 NFkB conf -318.
